Shiga inhibitor – Shiga toxin inhibition | Vero cells, Shiga toxin protein synthesis inhibition reporter | inhibition, % at 38.7 µM | hit rate 9.2% among 290,000 | AID 2315; in the data active = inhibition mostly above about 28%, no sharp cut-off; inactive = mostly below about 43%
Marburg entry inh – Marburg virus entry inhibition | hit rate 1.8% among 300,000 | AID 540276 | Marburg virus pseudotyped entry inhibition, cell reporter | Potency, µM (titrated, usually from 37.8 µM), usual class: inhibitors; calls by dose curve; tested in HEK293 cells
Cycloheximide cs – affects cycloheximide protein synthesis inhibition readout, counter-screen; cell reporter, cycloheximide protein synthesis inhibition counterscreen; max response, %; hit rate 12% among 300,000; in the data active = max response mostly above about 13%, no sharp cut-off; inactive = mostly below about 14%; note: read at 38.3 µM for the half of the compounds with a filed dose
FMDV antiviral – antivirals against foot and mouth disease virus. Potency, µM (highest dose often 57.9 µM), actives largely listed as inhibitors. AID 1159524. FMDV antiviral cell-based qHTS. hit rate 1.2% among 410,000; calls by dose curve; tested in HEK293T cells; note: read-out not given here; nearly all actives have a fitted effect of over 45% in size
Lassa entry inh – inhibitors of Lassa virus binding or cell entry; hit rate 1.2% among 300,000; Lassa virus pseudotype entry inhibition, cell reporter; Potency, µM (highest dose often 37.9 µM), usual class: inhibitors; AID 540256; calls by dose curve; tested in HEK293 cells; note: nearly all actives have a fitted effect of over 50% in size
HCV inh – HCV inhibition | Huh7.5.1 HCVcc-Cre infection, luciferase reporter, 44 h | Potency, µM (titrated, usually from 41.8 µM), usual class: inhibitors | hit rate 3.4% among 340,000 | AID 651820; active = well fitted inhibition curve with a large enough effect; inconclusive = small, poorly fitted or top-dose-only effect, or another doubt; inactive = no such curve, though single readings can be large or run the other way
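Cells (1,000/well) were plated 4 h before compound, then infected with HCVcc-Cre virus (~0.5 moi). After 44 h further culture, infection was read as luciferase luminescence following a 15 min substrate incubation at room temperature.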
Large screens that a line does not name were inactive; ! = not active in a repeat. Compounds with a hit are over-represented: about 13% of the library has one in this group of screens.

Cc1csc(NC(=O)CSc2ccccc2F)n1	Shiga inhibitor 83.7, Marburg entry inh inconclusive, Cycloheximide cs 36.6, Lassa entry inh inconclusive
CCOc1ccc(NC2=C(OC)C(=O)c3ccccc3C2=O)cc1	Shiga inhibitor 61.3, Cycloheximide cs 20.4, HCV inh inconclusive
COc1cccc(CNc2ccc(S(N)(=O)=O)cc2)c1OC	none
CC1(C)CC(=O)/C(=N/Nc2ccc(Cl)cc2)CO1	Shiga inhibitor 93.1, Cycloheximide cs 31.8, HCV inh inconclusive (no result: Marburg entry inh, Lassa entry inh)
CCN1CCN(C(=O)CCc2nnc(CCc3ccc(OC)cc3)o2)[C@@H](C)C1=O	Cycloheximide cs 23.5 (no result: HCV inh)
COc1ccc([C@]23Cc4ccccc4C(O2)C2=C(CC4(CCCCC4)OC2=O)O3)cc1	Shiga inhibitor active, Cycloheximide cs 36.9 (no result: Marburg entry inh, FMDV antiviral, Lassa entry inh, HCV inh)
Cc1ccc(C)c(NC(=O)COC(=O)CC2c3ccccc3CCN2S(=O)(=O)c2ccc(F)cc2)c1 (stereo unspecified)	Marburg entry inh inconclusive
Cc1[nH]c2ccccc2c1C(=O)CSc1ccc(F)cc1	Cycloheximide cs 23
Cc1ccc(N/C=C/C(=O)C(C)(C)C)c(O)c1	Shiga inhibitor 67.7, Cycloheximide cs 62.4
COCCn1c(=O)[nH]c(=O)c2c1nc(-c1ccc(-c3ccc(Cl)cc3[N+](=O)[O-])o1)n2Cc1ccccc1	Marburg entry inh inconclusive, FMDV antiviral inconclusive, Lassa entry inh 10µM, HCV inh 10µM
COc1ccccc1C(=O)NCCC(=O)N(C)Cc1ccc(C)o1	none
Cc1nc2ccc(NC(=O)c3cccs3)cc2s1	Shiga inhibitor 98, Cycloheximide cs 45
O=C(CC(=O)Nc1ccccc1C(F)(F)F)Nc1ccccc1C(F)(F)F	none (no result: Marburg entry inh, Lassa entry inh)
Cn1c(=O)[nH]c(=O)c2c1nc(Br)n2CCCSc1nc2ccccc2o1	Marburg entry inh 8.2µM, FMDV antiviral 22µM, HCV inh inconclusive
CCCc1nc(SCc2ccccc2Cl)n[nH]1	Cycloheximide cs 24
CN(C)c1ccc(NC(=O)c2ccc([N+](=O)[O-])cc2Cl)cc1	Shiga inhibitor 75, Marburg entry inh inconclusive, Cycloheximide cs 46, Lassa entry inh inconclusive
O=C(Cn1[nH]c(=O)c2ccccc2c1=O)NNC(=O)c1ccccc1	none (no result: Marburg entry inh, Lassa entry inh)
COc1ccc(NC(=O)Cn2nnc(C(=O)Nc3ccc(F)c(Cl)c3)c2N)cc1OC	Lassa entry inh inconclusive, HCV inh inconclusive (no result: Marburg entry inh)
CCCCSc1nnc(-c2c[nH]c3ccccc23)n1C	HCV inh inconclusive (no result: Marburg entry inh, Lassa entry inh)
CCC(=NC(C)c1ccccc1)c1c(O)n(C)c(=O)n(C)c1=O (stereo unspecified)	Marburg entry inh inconclusive, FMDV antiviral 13µM, Lassa entry inh inconclusive, HCV inh 5.6µM
Cc1sc2ncnc(OCC(=O)Nc3ccc4c(c3)OCCO4)c2c1C	none
Cc1sc(NC(=O)c2ccco2)c(CN2CCN(Cc3ccccc3)CC2)c1C	Marburg entry inh 13µM, Lassa entry inh inconclusive, HCV inh inconclusive
COc1cccc(CN(C)C(=O)CNC(=O)c2ccc(-c3ccccc3)cc2)c1OC	Marburg entry inh inconclusive, FMDV antiviral inconclusive, Lassa entry inh inconclusive, HCV inh 3.16µM
O=C(Nc1cccc(O)c1)c1ccc([N+](=O)[O-])cc1Cl	Shiga inhibitor 61, Cycloheximide cs 32 (no result: Marburg entry inh, Lassa entry inh)
C=CCN(c1ccccc1)S(=O)(=O)c1cccc(C(=O)N2CC(C)CC(C)C2)c1 (stereo unspecified)	Marburg entry inh inconclusive, Lassa entry inh inconclusive, HCV inh 7.1µM
CCCCn1c(C)cc2c(c1=O)C1O[C@](c3ccc(OC)cc3)(Cc3cc(OC)c(OC)cc31)O2	Cycloheximide cs 15 (no result: Marburg entry inh, FMDV antiviral, Lassa entry inh, HCV inh)
COc1ccccc1NC(=O)c1cc(S(=O)(=O)N2CCC3(CC2)OCCO3)ccc1F	none
CC(C)(C)OC(=O)CNC(=O)c1[nH]cnc1C(=O)NCC(=O)OCc1ccccc1	Cycloheximide cs 10, FMDV antiviral inconclusive (no result: Marburg entry inh, Lassa entry inh)
CC(C)NC(=O)CCCOc1ccc(Cl)cc1Cl	Cycloheximide cs 34.0 (no result: FMDV antiviral)
O=C(NC(=S)NCC1CCCO1)c1ccc(Cl)cc1 (stereo unspecified)	Shiga inhibitor 41, Marburg entry inh inconclusive, Cycloheximide cs 29
CCN(c1ccccc1)S(=O)(=O)c1cccc(C(=O)Nc2cccc(C)n2)c1	none (no result: Shiga inhibitor, Marburg entry inh, Cycloheximide cs, Lassa entry inh, HCV inh)
O=C(c1c[nH]c(C(=O)N2CCN(c3ccccc3F)CC2)c1)c1cccc(Cl)c1Cl	Marburg entry inh inconclusive, Lassa entry inh inconclusive, HCV inh 25µM
Oc1ccc(N=Nc2n[nH]c(-c3ccc(Br)cc3)n2)cc1	Marburg entry inh inconclusive, Cycloheximide cs 20, Lassa entry inh inconclusive
O=C(O)c1cc(-n2nnnc2SCc2ccccc2F)ccc1Cl	none
CC1CCc2c(sc(NC(=O)COC(=O)C3CCCO3)c2C#N)C1 (stereo unspecified)	HCV inh inconclusive (no result: Marburg entry inh, Lassa entry inh)
CCc1nc(-n2[nH]c(=O)c3ccccc3c2=O)c2c3c(sc2n1)CCCC3	none (no result: Shiga inhibitor, Cycloheximide cs)
COc1ccc(/C=N/NC(=O)c2cc(C3CC3)[nH]n2)cc1OC	Shiga inhibitor 52
CCOc1ccc(-c2nnc(N)s2)cc1	Shiga inhibitor 142, Cycloheximide cs 25 (no result: FMDV antiviral)
O=C(Nc1ccc(Nc2ccccc2)cc1)c1ccccc1F	Shiga inhibitor 74, Marburg entry inh inconclusive, Cycloheximide cs 33, HCV inh inconclusive
Cc1ccc(NC(=O)CSc2nnc(C)c(=O)[nH]2)cc1	none (no result: Shiga inhibitor, Cycloheximide cs, HCV inh)
COc1ccc(NC2CCCN(C(=O)c3cc4ncccn4n3)C2)cc1 (stereo unspecified)	Shiga inhibitor 36.5, Cycloheximide cs 24.7 (no result: Marburg entry inh, Lassa entry inh)
O=C(Cn1c(=O)n(-c2ccccc2)c(=O)c2sccc21)NCc1ccccc1	none (no result: Marburg entry inh, Lassa entry inh)
C=CCN(c1ccccc1Cl)S(=O)(=O)c1cccc(C(=O)OCC(=O)N(C)C2CCS(=O)(=O)C2)c1 (stereo unspecified)	Marburg entry inh inconclusive, Lassa entry inh inconclusive, HCV inh 3.5µM
COc1cc(C=O)ccc1OCC(=O)Nc1ccccc1N1CCOCC1	none
CN(CC(=O)NCc1ccc(Cl)cc1)S(=O)(=O)c1ccc2[nH]c3c(c2c1)CCCC3	Lassa entry inh inconclusive (no result: Shiga inhibitor, Marburg entry inh, Cycloheximide cs, HCV inh)
Cc1oc(-c2ccccc2)nc1Cn1cccc1C1=NC(c2ccccc2)CO1 (stereo unspecified)	Marburg entry inh 20µM, FMDV antiviral inconclusive, Lassa entry inh inconclusive, HCV inh inconclusive
Oc1ccc(Br)cc1/C=N/n1c(-c2ccccc2)n[nH]c1=S	none (no result: Marburg entry inh, Lassa entry inh)
COc1ccc2[nH]c(C(=O)Nc3ccc4c(c3)OCO4)cc2c1	Shiga inhibitor 100, Cycloheximide cs 53 (no result: Marburg entry inh, Lassa entry inh)
CCOc1cc(C(=O)Nc2ccc3c(c2)OCO3)ccc1OCCOc1ccccc1Cl	Lassa entry inh inconclusive
Cc1cccc(OCc2nc(C#N)c(NCc3ccc4c(c3)OCO4)o2)c1	Cycloheximide cs 41.5, HCV inh inconclusive
Fc1cccc(Cl)c1CSC1=NCCS1	Shiga inhibitor 62, Cycloheximide cs 35
CCSc1ncc(Cl)c(C(=O)N(Cc2ccccc2)Cc2ccco2)n1	none (no result: Shiga inhibitor, Cycloheximide cs, HCV inh)
Cc1cc(C)cc(NC(=O)CCn2c(=O)c3cccn3c3ccccc32)c1	FMDV antiviral inconclusive, HCV inh 3.16µM (no result: Marburg entry inh, Lassa entry inh)
O=[N+]([O-])c1cccc(NC(=S)N2CCCC2)c1	none
O=C(Nc1nc(-c2cc(F)ccc2F)cs1)c1ccccn1	Shiga inhibitor 42, Cycloheximide cs 15, HCV inh inconclusive
COc1ccccc1N1CCN(/N=C/c2ccccc2C(=O)O)CC1	Shiga inhibitor 28, Cycloheximide cs 17 (no result: Marburg entry inh, Lassa entry inh)
Cc1nc(Nc2ccc3c(c2)OCCO3)c2oc3ccccc3c2n1	Shiga inhibitor 83.4, Marburg entry inh inconclusive, Cycloheximide cs 25.7, FMDV antiviral inconclusive, Lassa entry inh inconclusive, HCV inh inconclusive
O=C(NN1CCOCC1)c1cc(-c2ccncc2)nc2ccccc12	Lassa entry inh inconclusive
Clc1ccc2sc(C3CCNCC3)nc2c1	Shiga inhibitor 56, Marburg entry inh inconclusive, Cycloheximide cs 36, Lassa entry inh inconclusive, HCV inh inconclusive
CC(C)(C)c1ccc(C(=O)c2c[nH]c(C(=O)O)c2)cc1	Cycloheximide cs 29, Lassa entry inh inconclusive
COc1ccc([C@]23Cc4ccccc4C(O2)C2=C(O3)C(=O)c3ccccc3C2=O)cc1	Cycloheximide cs 19.1 (no result: Marburg entry inh, FMDV antiviral, Lassa entry inh, HCV inh)

Screening data as filed in PubChem.
